Screening results: PubChem, The Scripps Research Institute Molecular Screening Center
TbREL1 inh: TbREL1 inhibition, primary screen; P86926; TbREL1 RNA ligation, FRET fluorescence; inhibition, % at 9.66 µM; hit rate 0.49% among 89,000;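 active = inhibition above the mean inhibition across all screened compounds plus 3 SD, cut at about 11% in these data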;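 note: 0% = plate median of test wells and 100% = NSC42067 control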
Target sequence (P86926 whole entry, looked up): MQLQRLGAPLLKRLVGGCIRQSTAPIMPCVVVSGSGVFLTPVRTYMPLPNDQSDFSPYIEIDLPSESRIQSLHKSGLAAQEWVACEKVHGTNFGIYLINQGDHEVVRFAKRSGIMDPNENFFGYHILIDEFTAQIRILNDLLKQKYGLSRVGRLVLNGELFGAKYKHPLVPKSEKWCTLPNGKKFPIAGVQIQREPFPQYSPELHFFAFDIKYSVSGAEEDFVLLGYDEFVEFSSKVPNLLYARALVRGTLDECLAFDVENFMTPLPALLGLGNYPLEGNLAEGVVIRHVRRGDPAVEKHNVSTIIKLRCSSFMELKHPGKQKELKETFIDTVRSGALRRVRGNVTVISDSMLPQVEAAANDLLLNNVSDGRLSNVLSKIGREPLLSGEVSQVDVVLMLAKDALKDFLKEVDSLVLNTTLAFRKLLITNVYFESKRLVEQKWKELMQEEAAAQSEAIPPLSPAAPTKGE
TbREL1 conf: TbREL1 inhibition, confirmation | shares compounds with TbREL1 inh | TbREL1 RNA ligation, FRET fluorescence | inhibition, % at 9.66 µM | hit rate 37% among 390 | AID 1117282;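 active = mean inhibition across replicates above a set limit taken from the earlier primary screen, cut at about 11% in these data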;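 note: 0% = REL1 with substrate and DMSO and 100% = REL1 plus control inhibitor NSC42067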
* hit, by the source's call. The entries come from a sample that favours hits as a whole.

How did COc1cccc(Nc2cc(C)nc3ccccc23)c1 do in these assays?
TbREL1 inh: 3

What do the screens show for `C#CCOCCOCCOCCNc1nc(N2CCN(C(=O)[C@H]([C@@H](C)CC)n3cc(CCCCN)nn3)CC2)nc(N2CCN(C(=O)[C@H](C)n3cc(CCC(=O)O)nn3)CC2)n1`?
TbREL1 inh: 7

Results for COc1ccc([C@H]2OC(=O)C[C@H]2C(=O)N2CCN(c3ccccc3C(F)(F)F)CC2)cc1OC ?
TbREL1 inh: 4

Results for Cc1ccc(S(=O)(=O)N2C=C(c3ccccc3)c3ccccc3-c3ccccc32)cc1 ?
TbREL1 inh: 7

What do the screens show for `CC1CN(CC(O)COC(c2ccccc2)c2ccccc2)CC(C)O1` (stereo unspecified)?
TbREL1 inh: 5

How did C/C=C/C(=O)N1CCC(C(=O)NC2CCCc3ccccc32)CC1 (stereo unspecified) do in these assays?
TbREL1 inh: 3

Results for CCN1C(=NCCOC)N[C@@H](c2cccc(C(F)(F)F)c2)C(C(=O)OC)=C1C ?
TbREL1 inh: 6

How did CCC(=O)N1CCc2cc(Br)c(S(=O)(=O)NCc3ccccc3OC)cc21 do in these assays?
TbREL1 inh: 0

Results for CCc1ccc(OCCNc2cc(N3CCNC(C)C3)ccc2[N+](=O)[O-])cc1 (stereo unspecified) ?
TbREL1 inh: 12*; TbREL1 conf: 9

What do the screens show for `COc1ccc(OCCN2CCN(S(=O)(=O)c3ccccc3C#N)CC2)cc1`?
TbREL1 inh: 7

What do the screens show for `Cc1ccc(S(=O)(=O)NCC(=O)N2CCN(c3ccccn3)CC2)s1`?
TbREL1 inh: 0

How did COc1ccccc1N(Cc1ccccc1)S(=O)(=O)c1cccc(C(=O)Nc2cc(C)ccn2)c1 do in these assays?
TbREL1 inh: 2

How did O=C(Cc1ccccc1)Nc1nnc(-c2cccnc2)s1 do in these assays?
TbREL1 inh: 0

How did O=C(NCCN1CCC(Cc2ccccc2)CC1)C1CCCN(S(=O)(=O)c2ccccc2)C1 (stereo unspecified) do in these assays?
TbREL1 inh: 1

Results for CC(=O)Nc1ccc(OCC(O)CNC2CCCC2)cc1 (stereo unspecified) ?
TbREL1 inh: 0

Results for CC(C)(C)C(=O)Nc1nnc(SCc2cccc(F)c2)s1 ?
TbREL1 inh: 5

How did O=C(OCC#CCSc1nnc(-c2cccc3ccccc23)o1)c1ccc(C(F)(F)F)cc1 do in these assays?
TbREL1 inh: -1

Results for O=C(NCCc1ccccn1)c1ccc2c(c1)ncn2C1CCCCC1 ?
TbREL1 inh: -1

How did CCC(C)N(c1nc(C)nc2c1nnn2Cc1ccccc1)C(C)CC (stereo unspecified) do in these assays?
TbREL1 inh: 1

Results for COc1ccc(Cl)cc1N(CC(=O)N1CCCC1)S(=O)(=O)c1ccc(C)cc1 ?
TbREL1 inh: 12*; TbREL1 conf: 4

Results for C=CCN=C1NC(c2ccccc2C(F)(F)F)C(C(=O)OC)=C(C)N1Cc1cccc(C(F)(F)F)c1 (stereo unspecified) ?
TbREL1 inh: 15*; TbREL1 conf: 18*

How did Nc1ccc(Br)c[n+]1Cc1cccc2cccnc12 do in these assays?
TbREL1 inh: 12*; TbREL1 conf: 8

What do the screens show for `Cc1oc2c(c1C(=O)c1ccccc1)C(=O)C(=O)c1ccccc1-2`?
TbREL1 inh: 29*; TbREL1 conf: 66*

Results for CC(C)CSc1nnc(-c2ccco2)n1C ?
TbREL1 inh: 1

How did C=CCN(C(=O)[C@@H](C1CC1)[C@@H](O)c1ccc2ccccc2c1)c1ccccc1 do in these assays?
TbREL1 inh: -1

How did O=C(CSc1nnc(-c2cccs2)o1)Nc1cccc2ccccc12 do in these assays?
TbREL1 inh: -2

What do the screens show for `COc1ccc2c(=O)c3c(=O)n(Cc4ccco4)c(-c4ccccc4)nc3oc2c1`?
TbREL1 inh: 0

What do the screens show for `CN(C)[C@@H]1CCN(c2cccc3c2S(=O)(=O)N2CC[C@@H](C2)O3)C1`?
TbREL1 inh: 4

How did Cc1cccc(NC(=O)[C@@H]2CC(=O)O[C@@H]2c2ccccc2)c1C do in these assays?
TbREL1 inh: 4

What do the screens show for `O=C(/C=C/c1ccco1)Oc1cc(Br)cc(/C=N/NC(=O)c2ccccc2O)c1`?
TbREL1 inh: 0

Results for COc1cccc(/C=N/NC(=O)CNC(=O)CCc2ccccc2)c1O ?
TbREL1 inh: 1

Results for O=S(=O)(c1cc(C(F)(F)F)ccc1Cl)N1CCN(c2ncnc3ccccc23)CC1 ?
TbREL1 inh: -2

Results for Cc1cn(CC(=O)N[C@H](C)c2cccc3ccccc23)c(=O)[nH]c1=O ?
TbREL1 inh: -1

What do the screens show for `COc1cc(CN(CCN(C)C)Cc2ccccc2)ccc1OCc1ccccc1`?
TbREL1 inh: 16*; TbREL1 conf: 12*

Results for O=C(NCCCc1ccccc1)O[C@@H]1CC[C@@]23CCCN2C(=O)CCC[C@H]3C1 ?
TbREL1 inh: 5

What do the screens show for `Nc1ccccc1SCc1cn2cccnc2n1`?
TbREL1 inh: 0

Results for Cc1ccccc1CN1CCCCC(NC(=O)c2ccc(-c3ccccc3)cc2)C1=O (stereo unspecified) ?
TbREL1 inh: -3

What do the screens show for `O=C(CN1CCN(S(=O)(=O)c2ccc(F)cc2)CC1)Nc1ccccc1C(=O)NC1CC1`?
TbREL1 inh: -1

What do the screens show for `c1ccc(CCNCCOc2ccccc2)cc1`?
TbREL1 inh: 7

How did COc1cccc(=O)c2c(C)n(-c3ccc(C(=O)O)cc3)c(C)c12 do in these assays?
TbREL1 inh: 23*; TbREL1 conf: 12*

What do the screens show for `O=c1c2c(O)cc(O)cc2oc2c(O)ccc(O[C@H]3O[C@@H](CO)[C@H](O)[C@@H](O)[C@@H]3O)c12`?
TbREL1 inh: 5

What do the screens show for `Cc1nc(=O)c(-c2ccccc2)c(C)n1-c1ccc(C(=O)O)cc1`?
TbREL1 inh: -2

Results for CCCCCn1c(=N)n(CC(O)COc2ccccc2OC)c2ccccc21 (stereo unspecified) ?
TbREL1 inh: 11*; TbREL1 conf: 10

How did COc1ccc2c(c1)C[C@@H]1CC(C)(C)CN1S2(=O)=O do in these assays?
TbREL1 inh: -3

Results for C=CCNC(=O)c1ccsc1N ?
TbREL1 inh: -2

Results for Cc1cc(C(O)c2ncc(-c3ccc(Cl)cc3)[nH]2)ccc1F (stereo unspecified) ?
TbREL1 inh: 1

What do the screens show for `O=C(NCCc1ccc2c(c1)OCO2)c1cc(-c2ccccc2)c(N2CCOCC2)s1`?
TbREL1 inh: 1

How did CCN(Cc1cccs1)c1ncnc2ccc(-c3ccc4c(c3)OCO4)cc12 do in these assays?
TbREL1 inh: 3

Results for Nc1cccc2cc(S(=O)(=O)O)ccc12 ?
TbREL1 inh: 26*; TbREL1 conf: 10

How did O=C(Cc1ccccc1)NC1CCCc2c1cnn2-c1ccc(F)cc1F (stereo unspecified) do in these assays?
TbREL1 inh: 11*; TbREL1 conf: 2
